From PubChem BioAssay (EPA / NIEHS)
Values joined by “and” are separate entries in the source; they are usually repeats but may differ in a detail not shown here. Equal values may be shown once. Inconclusive results are not listed. Active and inactive are the calls of the source. How the source made its calls: active means hit-call score of the fitted dose curve at least 0.9, where 1 is the maximum; inconclusive means response in the unintended direction; inactive means score below 0.9.

Target: Cellular tumor antigen p53 (Homo sapiens) (UniProt P04637)
Experiment: TOX21_p53_BLA_p4_ratio: Tox21 HCT-116 p53 Agonism Beta-lactamase Assay, Ratio, Phase 4 (AID 2283601)
Method in brief: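 Signal is the blue/green (460nm/530nm) ratio of cleaved versus uncleaved CCF4-AM substrate, read after 2 h substrate loading. Cells were HCT116 carrying the p53-responsive beta-lactamase reporter, dosed 16 h at 37C, 5% CO2; CellTiter-Glo measured in parallel.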

Chain of Cellular tumor antigen p53 (Homo sapiens) (P04637 whole entry, looked up): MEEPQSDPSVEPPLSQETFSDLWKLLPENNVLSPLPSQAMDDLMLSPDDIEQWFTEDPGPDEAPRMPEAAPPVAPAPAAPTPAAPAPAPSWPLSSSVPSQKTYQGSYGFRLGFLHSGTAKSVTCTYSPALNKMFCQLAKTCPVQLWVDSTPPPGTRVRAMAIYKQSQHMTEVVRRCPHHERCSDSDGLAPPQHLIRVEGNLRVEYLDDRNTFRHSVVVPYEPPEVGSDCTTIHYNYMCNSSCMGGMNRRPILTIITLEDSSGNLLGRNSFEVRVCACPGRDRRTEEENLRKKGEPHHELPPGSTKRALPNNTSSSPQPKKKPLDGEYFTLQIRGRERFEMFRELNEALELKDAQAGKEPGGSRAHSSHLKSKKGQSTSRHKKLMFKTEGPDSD

`CCC[C@@]1(CCc2ccccc2)CC(O)=C([C@H](CC)c2cccc(NS(=O)(=O)c3ccc(C(F)(F)F)cn3)c2)C(=O)O1` was tested. Which outcome did it give?
The outcome was “inactive”.

`COc1cc2c(Nc3ccc(Br)cc3F)ncnc2cc1OCC1CCN(C)CC1` was tested. Which outcome did it give?
The outcome was “inactive”.

Which outcome does the source give for `CO[C@@H]1[C@H](OC(=O)/C=C/C=C/C=C/C=C/C(=O)O)CC[C@]2(CO2)[C@H]1[C@@]1(C)O[C@@H]1CC=C(C)C` here?
The outcome was “inactive”.

`NC(N)=NCc1cccc(I)c1` was tested. Which outcome did it give?
The outcome was “inactive”.

Which AC50 does the source give for `Nc1c2ccccc2nc2ccccc12` here?
The AC50 was 2.28 µM (active) and 5.34 µM (active).

`Clc1cccc(Cl)c1NC1=NCCN1` was tested. Which outcome did it give?
The outcome was “inactive”.

Which outcome does the source give for `CCCC(=O)O[C@]1(C(=O)CCl)[C@@H](C)C[C@H]2[C@@H]3CCC4=CC(=O)C=C[C@]4(C)[C@@]3(F)C(=O)C[C@@]21C` here?
Its outcome is “inactive”.

For `CCCCCCNC(=O)n1cc(F)c(=O)[nH]c1=O`, which AC50 is on record?
The AC50 was 2.24 µM (active).

Which AC50 does the source give for `CO[C@H]1C[C@@H]2CC[C@@H](C)[C@@](O)(O2)C(=O)C(=O)N2CCCC[C@H]2C(=O)O[C@H]([C@H](C)C[C@@H]2CC[C@@H](OCCO)[C@H](OC)C2)CC(=O)[C@H](C)/C=C(\C)[C@@H](O)[C@@H](OC)C(=O)[C@H](C)C[C@H](C)\C=C/C=C/C=C/1C` here?
The AC50 was 23 µM (active).

Which AC50 does the source give for `Cc1c(O)cccc1C(=O)N[C@@H](CSc1ccccc1)[C@H](O)CN1C[C@H]2CCCC[C@H]2C[C@H]1C(=O)NC(C)(C)C` here?
The AC50 was 46.8 µM (active) and 23.1 µM (active).

`CC(=O)NCCCS(=O)(=O)O` was tested. Which outcome did it give?
Its outcome is “inactive”.

Which outcome does the source give for `O=C1Cc2cc(CCN3CCN(c4nsc5ccccc45)CC3)c(Cl)cc2N1` here?
The outcome was “inactive”.

For `C1=CCC(c2ccccc2)CC1` (stereo not drawn), which outcome is on record?
The outcome was “inactive”.

For `O=C1C(=O)c2ncccc2-c2cccnc21`, which AC50 is on record?
Its AC50 is 0.96 µM (active).

How did the outcome turn out when `CC1(C)S[C@@H]2[C@H](NC(=O)[C@H](N)c3ccc(O)cc3)C(=O)N2[C@H]1C(=O)O` was run?
The outcome was “inactive”.

With `CC1(C)N=C(N)N=C(N)N1c1ccc(Cl)cc1` as the compound, how does the outcome read?
Its outcome is “inactive”.

`CCCCC(=O)O[C@]1(C(=O)CO)[C@@H](C)C[C@H]2[C@@H]3CCC4=CC(=O)C=C[C@]4(C)[C@@]3(F)[C@@H](O)C[C@@]21C` was tested. Which outcome did it give?
Its outcome is “inactive”.

With `NNc1nncc2ccccc12` as the compound, how does the outcome read?
The outcome was “inactive”.

`COC(=O)Nc1nc2ccc(Sc3ccccc3)cc2[nH]1` was tested. Which AC50 did it give?
Its AC50 is 122 nM (active) and 96.1 nM (active).

With `C#CCC(Cc1cnc2nc(N)nc(N)c2n1)c1ccc(C(=O)N[C@@H](CCC(=O)O)C(=O)O)cc1` (stereo partly drawn) as the compound, how does the AC50 read?
The AC50 was 0.575 µM (active).

`O=C(O)CN(CCN(CC(=O)O)CC(=O)O)CC(=O)O` was tested. Which outcome did it give?
The outcome was “inactive”.

`CNC(=O)c1cc(Oc2ccc(NC(=O)Nc3ccc(Cl)c(C(F)(F)F)c3)cc2)ccn1` was tested. Which outcome did it give?
The outcome was “inactive”.

How did the AC50 turn out when `O=c1[nH]c(=O)n([C@H]2C[C@H](O)[C@@H](CO)O2)cc1F` was run?
Its AC50 is 6.7 µM (active).

Which outcome does the source give for `Cc1nc2ccccc2n1Cc1ccc(Cl)cc1` here?
The outcome was “inactive”.

For `Cc1nc2sccn2c(=O)c1CCN1CCC(=C(c2ccc(F)cc2)c2ccc(F)cc2)CC1`, which outcome is on record?
Its outcome is “inactive”.

For `C[n+]1c2cc(N)ccc2cc2ccc(N)cc21` (tested in a mixture with another compound), which AC50 is on record?
Its AC50 is 6.18 µM (active).

`CCOC(=O)n1ccn(C)c1=S` was tested. Which outcome did it give?
Its outcome is “inactive”.

How did the outcome turn out when `COc1cc(C)c(/C=C/C(C)=C/C=C/C(C)=C/C(=O)O)c(C)c1C` was run?
The outcome was “inactive”.

With `CC1(C)[C@@H](O[C@H]2O[C@H](C(=O)O)[C@@H](O)[C@H](O)[C@H]2O[C@@H]2O[C@H](C(=O)O)[C@@H](O)[C@H](O)[C@H]2O)CC[C@]2(C)[C@H]3C(=O)C=C4[C@@H]5C[C@@](C)(C(=O)O)CC[C@]5(C)CC[C@@]4(C)[C@]3(C)CC[C@@H]12` as the compound, how does the outcome read?
Its outcome is “inactive”.

Which AC50 does the source give for `CC[C@@]1(O)C(=O)OCc2c1cc1n(c2=O)Cc2cc3c(CN(C)C)c(O)ccc3nc2-1` here?
Its AC50 is 6.7 µM (active).

`COc1ccc(Cl)cc1C(=O)NCCc1ccc(S(=O)(=O)NC(=O)NC2CCCCC2)cc1` was tested. Which outcome did it give?
Its outcome is “inactive”.

Which outcome does the source give for `CC(C)(C)CC(C)(C)c1ccc(O)c(Cc2ccc(Cl)cc2Cl)c1` here?
Its outcome is “inactive”.

For `Oc1c(I)cc(I)c2cccnc12`, which outcome is on record?
Its outcome is “inactive”.

With `Cc1cc(Nc2ccccc2C(=O)O)ccc1Cl` as the compound, how does the AC50 read?
The AC50 was 23 µM (active).

Which AC50 does the source give for `CC(C)=CCC1=C(O)c2ccccc2C(=O)C1=O` here?
The AC50 was 2.71 µM (active).

Target: Thyroid hormone receptor alpha (Rattus norvegicus) + Thyroid hormone receptor beta (Rattus norvegicus) (UniProt P18113+P63059)
Experiment: TOX21_TR_LUC_GH3_Antagonist_Followup: Tox21 GH3 Thyroid Hormone Receptor Antagonism Luciferase Follow-Up Assay (AID 2283942)
Method in brief: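 Loss of T3-driven (1.0 nM final) reporter activity in GH3 cells was read by ONE-Glo luminescence after 24 h incubation at 37C; 15-point compound series spanned 92 uM to 5nM final, 1,500 cells/well.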

`NC(N)=NCc1cccc(I)c1` was tested. Which outcome did it give?
The outcome was “inactive”.

`Nc1c2ccccc2nc2ccccc12` was tested. Which AC50 did it give?
The AC50 was 6.25 µM (active).

`CCCCCCNC(=O)n1cc(F)c(=O)[nH]c1=O` was tested. Which AC50 did it give?
The AC50 was 12 µM (active).

`CO[C@H]1C[C@@H]2CC[C@@H](C)[C@@](O)(O2)C(=O)C(=O)N2CCCC[C@H]2C(=O)O[C@H]([C@H](C)C[C@@H]2CC[C@@H](OCCO)[C@H](OC)C2)CC(=O)[C@H](C)/C=C(\C)[C@@H](O)[C@@H](OC)C(=O)[C@H](C)C[C@H](C)\C=C/C=C/C=C/1C` was tested. Which AC50 did it give?
The AC50 was 0.00976 µM (active).

Which outcome does the source give for `O=C1C(=O)c2ncccc2-c2cccnc21` here?
Its outcome is “inactive”.

For `CC1(C)N=C(N)N=C(N)N1c1ccc(Cl)cc1`, which outcome is on record?
The outcome was “inactive”.

`C#CCC(Cc1cnc2nc(N)nc(N)c2n1)c1ccc(C(=O)N[C@@H](CCC(=O)O)C(=O)O)cc1` (stereo partly drawn) was tested. Which outcome did it give?
The outcome was “inactive”.

`O=c1[nH]c(=O)n([C@H]2C[C@H](O)[C@@H](CO)O2)cc1F` was tested. Which outcome did it give?
Its outcome is “inactive”.

For `C[n+]1c2cc(N)ccc2cc2ccc(N)cc21` (tested in a mixture with another compound), which AC50 is on record?
Its AC50 is 18.2 µM (active).

`CC[C@@]1(O)C(=O)OCc2c1cc1n(c2=O)Cc2cc3c(CN(C)C)c(O)ccc3nc2-1` was tested. Which outcome did it give?
The outcome was “inactive”.

For `Oc1c(I)cc(I)c2cccnc12`, which outcome is on record?
The outcome was “inactive”.

For `Cc1cc(Nc2ccccc2C(=O)O)ccc1Cl`, which outcome is on record?
Its outcome is “inactive”.

`CC(C)=CCC1=C(O)c2ccccc2C(=O)C1=O` was tested. Which outcome did it give?
The outcome was “inactive”.
